The values below come from PubChem BioAssay AID2599 (Sanford-Burnham Center for Chemical Genomics, 2010).

About 5,800 (1.8%) of roughly 330,000 compounds were called active.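 How the source made its calls: active means inhibition above about 50% at the single tested dose (limit read from the data); inactive means the rest.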 What follows is part of a selection rich in actives, with near analogues and random picks from the rest.

Chain of Sentrin-specific protease 6 (Homo sapiens) (Q9GZR1 628-1112 limits assumed): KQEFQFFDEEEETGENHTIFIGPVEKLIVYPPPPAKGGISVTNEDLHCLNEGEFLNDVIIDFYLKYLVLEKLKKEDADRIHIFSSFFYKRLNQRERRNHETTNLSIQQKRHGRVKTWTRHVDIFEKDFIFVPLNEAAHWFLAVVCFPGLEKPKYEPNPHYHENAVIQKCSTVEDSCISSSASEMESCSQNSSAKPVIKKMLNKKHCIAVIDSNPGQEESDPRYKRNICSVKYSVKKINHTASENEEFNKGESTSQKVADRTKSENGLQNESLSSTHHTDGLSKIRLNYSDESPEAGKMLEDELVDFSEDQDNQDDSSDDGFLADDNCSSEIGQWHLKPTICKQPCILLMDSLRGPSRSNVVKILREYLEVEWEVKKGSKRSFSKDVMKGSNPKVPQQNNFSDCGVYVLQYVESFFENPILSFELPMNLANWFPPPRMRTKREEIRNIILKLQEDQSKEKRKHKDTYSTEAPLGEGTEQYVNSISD

The assay addresses Sentrin-specific protease 6 (Homo sapiens) (UniProt Q9GZR1). The assay can be described thus: inhibition of human SENP6 catalytic domain – biochemical, luminescence, uHTS, primary screen (AID 2599).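 Further: plate controls were DMSO wells with enzyme for no effect and DMSO wells lacking enzyme for full effect.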 The settings on record: Recombinant SENP6 catalytic domain, aminoluciferin luminescence; at 10 µM; active compounds read high.
Regarding `CCOC(=O)[C@H]1CCC[C@@H](NS(=O)(=O)c2ccc(NC(C)=O)cc2)C1`, the inhibition (as a rule, the relative decrease from the control value, in per cent) was 4.75% (inactive).
Under `COc1ccc(S(=O)(=O)NCC(=O)NC2CC2)cc1OC` stands -8.69% (inactive).
Regarding `CCC(CO)Oc1cc(NCc2ccccc2)c2ncn(C3CCCC3)c2c1` (configuration not stated), the inhibition is 1.75% (inactive).
Under `CCCc1nc(N2CCN(C)CC2)c2sc(=S)n(-c3ccccc3)c2n1` stands 8.07% (inactive).
In the case of `Cc1ccn2cc(-c3nonc3C)cc2c1` it was 53.2% (active); in that of `Cc1ccc(NC(=O)c2ccccn2)cc1S(=O)(=O)N1CCOCC1`, -7.58% (inactive).
Under `Cc1ccccc1C(=O)NC(=S)Nc1ccc(N2CCN(C(=O)c3ccccc3)CC2)cc1` stands 2.96% (inactive); under `COc1ccc(C2=Nc3cc(C)ccc3OC2)cc1`, 81.7% (active); under `O=C(Nc1nnc(C2CC2)s1)c1ccccn1`, 69.2% (active).
Regarding `Cc1ccc(NC(=S)N(CCCN2CCCC2)Cc2cccn2Cc2ccc(Cl)cc2)cc1`, the inhibition was -18% (inactive).
With `COC(=O)c1c(C)oc(C)c1S(=O)(=O)NCc1ccc(Cl)cc1`, the inhibition is -15.4% (inactive).
In the case of `CCC(CO)Oc1cc(NC(=O)c2cccc(F)c2)c2ncn(C(C)C)c2c1` (configuration not stated) it was -22.5% (inactive); in that of `CN(CC(=O)Nc1ccc(Cl)cc1)C(=O)c1ccc(COc2ccccc2)cc1`, 18.3% (inactive).
In the case of `N=c1c2c3c(sc2ncn1N)CCCCC3` it was -21.7% (inactive); in that of `Cc1nc(NC(=O)c2ccc3c(c2)OCCO3)ccc1Br`, 70.9% (active).
As for `Cc1[nH][nH]c(=O)c1C(c1ccc(-c2ccc(Cl)cc2)o1)c1c(C)[nH][nH]c1=O`, the inhibition was 53.1% (active).
In the case of `CCOC(=O)N1CCN(C(=O)COc2ccc3oc4c(c3c2)CCCC4)CC1` it was 1.75% (inactive); in that of `Cn1c(N)c(C(=O)COC(=O)/C=C/c2ccc(OC(F)F)cc2)c(=O)n(C)c1=O`, -13.8% (inactive); in that of `Cc1ccc(/C=N/NC(=S)Nc2cccc(S(=O)(=O)N(C)C)c2)o1`, -0.431% (inactive).
In the case of `O=C(Cc1ccccc1)Nc1c(Cl)ccc2nsnc12` it was -21.2% (inactive).
Under `Fc1cccc(Cl)c1COc1ccc(-c2nnco2)cc1` stands -29.1% (inactive); under `COc1ccc(OC)c(S(=O)(=O)Nc2c(C)nn(C)c2C)c1`, -2.99% (inactive); under `CC(C)c1ccccc1OCC(O)CN(CC(O)COc1cccc2ccccc12)C(C)C` (configuration not stated), -38.4% (inactive).
For the molecule `O=C(CC1C(=O)NCCN1C(=O)c1ccc([N+](=O)[O-])cc1)Nc1cccc(Cl)c1` (configuration not stated), the inhibition was -13.3% (inactive).
Under `O=C(N/N=C/c1cccnc1)c1cc2ccccc2cc1O` stands 54.6% (active); under `NC(=O)c1ccc(Nc2ccc3nonc3c2[N+](=O)[O-])cc1`, 6.58% (inactive); under `O=S(=O)(NC1CCCCC1)c1ccc(F)c2ccccc12`, -13.8% (inactive).
On to `COc1cc(NC(=O)COC(=O)c2ccc([N+](=O)[O-])s2)cc(OC)c1OC`, for which the inhibition is 68.2% (active).
Under `C=CCNC(=S)N1CCN(CCN=Cc2c(C)[nH]n(-c3ccc([N+](=O)[O-])cc3)c2=O)CC1` stands 1.69% (inactive); under `CCSC1=NCCN1S(=O)(=O)c1ccc(F)cc1`, -6.19% (inactive); under `CCOC(=O)C1C(c2ccc(OC)c(OC)c2)c2c([nH][nH]c2=O)CC1(C)O` (configuration not stated), -17.3% (inactive).
Under `COc1ccc(/C=N/NC(=O)c2ccncc2)cc1CN1CCCc2ccccc21` stands -2.09% (inactive); under `O=C(Nc1cccc(C(=O)N2CCCC2)c1)c1ccccc1`, -14.4% (inactive); under `COc1cccc2sc(Nc3nc(C)c(C(C)=O)s3)nc12`, 87.8% (active).
Under `COc1ccccc1/C=N/Nc1nc(C)c(C(C)=O)s1` stands -28% (inactive); under `Cc1cccc(C2=N/C(=C/c3cccs3)C(=O)O2)c1`, 9.27% (inactive); under `COc1ccc(NC(=O)C2COc3ccccc3O2)cc1` (configuration not stated), 2.57% (inactive).
As for `Cc1ccc(-n2ncc3c(Nc4cccc(C(=O)O)c4)ncnc32)cc1`, the inhibition is 97.4% (active).
In the case of `O=C1CSc2ccc(C(=O)NCc3ccccn3)cc2N1` it was 0.274% (inactive); in that of `COc1ccc(-c2cn3cccnc3n2)cc1`, -11.4% (inactive); in that of `Cc1cc(Nc2cccc(C)c2C)n2ncnc2n1`, -7.33% (inactive).
In the case of `Fc1ccc(COc2cccc(-c3n[nH]c(=S)o3)c2)cc1` it was -20.2% (inactive); in that of `Oc1c(C=Nc2cccc3nsnc23)ccc2ccccc12`, 94.6% (active).
In the case of `CC(C)C(=O)Nc1ccc(C(=O)NNC(=O)c2cccs2)cc1` it was 3.9% (inactive); in that of `Cc1c(Cl)cccc1NC(=O)CC1SC(=NCC2CCCO2)NC1=O` (configuration not stated), -0.542% (inactive).
On to `CC(=O)c1ccc(NC(=O)c2ccc3c(Cl)c4c(nc3c2)CCCC4)cc1`, for which the inhibition was -20.3% (inactive).
Under `O=C(O)c1ccc2c3c(cccc13)C(=O)N(OS(=O)(=O)c1ccccc1)C2=O` stands 60.3% (active).
In the case of `CC(=O)N1CCN(C(=O)c2cccc(S(=O)(=O)Nc3ccc(C)cc3)c2)CC1` it was -4.46% (inactive).
In the case of `COc1cccc(N2CC(C(=O)NCc3n[nH]c(=O)c4ccccc34)CC2=O)c1` (configuration not stated) it was -13.6% (inactive); in that of `C/C=C/c1ccc(OCC(O)CN2CCCCCCC2)c(OC)c1` (configuration not stated), 1.7% (inactive); in that of `CCOC(=O)c1ccc(Nc2cc3ccccc3c(=O)[nH]2)cc1`, 85.9% (active).
Consider `Cc1cccc(NC(=O)c2cc(N3C(=O)CCC3=O)ccc2Cl)n1`, for which the inhibition is -4.72% (inactive).
For `CCOc1ccc(NC(=O)CCC(=O)NNC(=O)NC2CCCCC2)cc1`, the inhibition is -9.85% (inactive).
For the molecule `Fc1ccc2nc(N3CCCCC3)sc2c1`, the inhibition is 89.5% (active).
Under `Cc1ccc(-n2nc3ccc(NC(=O)/C=C/c4ccco4)cc3n2)cc1C` stands 10.8% (inactive).
Under `Cc1[nH]n(C)c(=O)c1N=Nc1ccc(S(C)(=O)=O)cc1` stands -4.33% (inactive).
In the case of `O=C(Nc1ccccc1)O/N=C1/CCCc2occc21` it was -12.8% (inactive).
On to `O=c1c(-c2ccccc2Cl)c[nH]n1-c1ccccc1`, for which the inhibition was 5.63% (inactive).
Under `NC(N)=NCCCc1cn(CC(=O)N2CCNCC2)nn1` stands -12% (inactive); under `C=CCC(NC(=O)Cc1ccccc1)C(=O)NCCC` (configuration not stated), -9.67% (inactive).
Under `N/C(=N\OC(=O)CC1CCCCC1)c1ccccc1` stands 40.3% (inactive); under `Cc1cccc(OCC(=O)Nc2ccc(C(=O)O)cc2NC(=O)COc2cccc(C)c2)c1`, 10.8% (inactive).
